Data as given in PubChem BioAssay (EPA / NIEHS).
Activity calls are given as the source filed them. How the source made its calls: active means hit-call score of the fitted dose curve at least 0.9, where 1 is the maximum; inactive means score below 0.9.

Experiments:
[1] = ATG_E_Box_CIS: Attagene CIS-FACTORIAL HepG2 Assay for human Enhancer Box (E-box) (AID 2282936); details: HepG2 E-box cis-reporter transcription, actives raise or lower the signal
Procedure, shortened: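 First, HepG2 cells receive multiple cis-regulated reporter constructs by transient transfection. Next, chemicals are applied for 24 h. Finally, reporter mRNA is quantified via RT-PCR and capillary electrophoresis, with DMSO as baseline.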

[2] = ATG_M_61_CIS: Attagene CIS-FACTORIAL HepG2 Assay for M61 Transcription Factor (Internal Marker) (AID 2282937); details: HepG2 Attagene CIS-FACTORIAL M61 internal marker reporter; actives raise or lower the signal
Procedure, shortened: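 Human liver HepG2, transient MRTU transfection (cis promoter elements), 24 h compound. Total RNA → oligo(dT) RT → PCR → FAM label → HpaI → CE. Internal background marker; bidirectional fitting, DMSO = baseline.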

[3] = ATG_M_19_CIS: Attagene CIS-FACTORIAL HepG2 Assay for M19 Transcription Factor (Internal Marker) (AID 2282939); details: HepG2 Attagene CIS-FACTORIAL M19 internal marker reporter; actives raise or lower the signal
Procedure, shortened: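 Chemical-treated HepG2 (24 h) with MRTU constructs; reporter transcripts detected by fluorescent RT-PCR fragment analysis on capillary electrophoresis. Internal background marker, DMSO as baseline.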

[4] = ATG_ERE_CIS: Attagene CIS-FACTORIAL HepG2 Assay for Estrogen Response Element (ERE) (AID 2282940); details: HepG2 ERE cis-reporter, Attagene RNA transcript; actives raise or lower the signal
Procedure, shortened: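 Human liver cells (HepG2) bearing transiently transfected, promoter-regulated reporter units were exposed 24 h. Reporter mRNA induction was detected by capillary electrophoresis of labelled RT-PCR products and fitted bidirectionally to DMSO.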

[5] = ATG_Ets_CIS: Attagene CIS-FACTORIAL HepG2 Assay for human Erythroblast Transformation Specific (ETS) (AID 2282941); details: HepG2 ETS cis-reporter transcription, actives raise or lower the signal
Procedure, shortened: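 HepG2 cells transiently transfected with cis-promoter reporter transcription units were dosed for 24 h; reporter mRNA was measured by RT-PCR, 6-FAM primer extension, HpaI digestion and capillary electrophoresis, with bidirectional fitting against DMSO baseline.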

[6] = molecular target: Hepatocyte nuclear factor 3-beta (Homo sapiens) (UniProt Q9Y261); assay: ATG_FoxA2_CIS: Attagene CIS-FACTORIAL HepG2 Assay for human Forkhead box A2 (FOXA2) (AID 2282942); details: HepG2 cis-reporter transcription factor activity, 24 h; actives raise or lower the signal
Procedure, shortened: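 Transient MRTU transfection of HepG2 liver cells; 24 h treatment; total RNA → oligo(dT) RT → PCR → FAM primer extension → HpaI cut → CE. Bidirectional fit vs DMSO.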

[7] = ATG_FoxO_CIS: Attagene CIS-FACTORIAL HepG2 Assay for human Forkhead box O (FoxO) (AID 2282943); details: HepG2 Attagene cis-reporter, FoxO element, mRNA; actives raise or lower the signal
Procedure, shortened: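 Read-out: fluorescence of 6-FAM-labelled reporter cDNA fragments resolved by capillary electrophoresis. Transiently transfected HepG2 cells were dosed for 24 h; activity fitted in both directions relative to DMSO controls.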

[8] = ATG_GATA_CIS: Attagene CIS-FACTORIAL HepG2 Assay for human GATA Binding Protein (AID 2282944); details: HepG2 GATA cis-element reporter, Attagene multiplex mRNA; actives raise or lower the signal
Procedure, shortened: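 Transfected cis-reporter HepG2 cells were treated with chemicals for 24 hours. Total RNA was then converted to cDNA, amplified with reporter-specific primers and analysed by fluorescent capillary electrophoresis, using DMSO-treated wells as baseline.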

[9] = ATG_GLI_CIS: Attagene CIS-FACTORIAL HepG2 Assay for human Zinc Finger Protein GLI1 (AID 2282945); details: HepG2, Attagene cis-factorial reporter mRNA, GLI element; actives raise or lower the signal
Procedure, shortened: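 Transiently transfected HepG2 cells report endogenous transcription factor activity via cis-element-driven reporter units. After 24 h compound exposure, reporter mRNA was measured by RT-PCR with capillary electrophoresis; bidirectional fitting against DMSO baseline.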

[10] = ATG_M_32_CIS: Attagene CIS-FACTORIAL HepG2 Assay for M32 Transcription Factor (Internal Marker) (AID 2282949); details: HepG2 Attagene cis-factorial M32 reporter, mRNA; actives raise or lower the signal;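 further: background control marker of the multiplexed CIS panel rather than a real target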
Procedure, shortened: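 Internal background marker read-out: RT-PCR/capillary electrophoresis fluorescence of reporter transcripts from transiently transfected HepG2 cells after 24 h chemical exposure. Activity fitted bidirectionally relative to DMSO negative control.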

[11] = ATG_M_06_CIS: Attagene CIS-FACTORIAL HepG2 Assay for M06 Transcription Factor (Internal Marker) (AID 2282950); details: HepG2 Attagene CIS-FACTORIAL M06 internal marker reporter; actives raise or lower the signal
Procedure, shortened: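 Cells (HepG2, transiently carrying cis-driven reporter units) receive chemical for 24 h before RNA isolation. Reporter cDNA is PCR-amplified, FAM-labelled by primer extension, HpaI-digested and sized on a capillary analyser.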

[12] = molecular target: Hypoxia-inducible factor 1-alpha (Homo sapiens) (UniProt Q16665); assay: ATG_HIF1a_CIS: Attagene CIS-FACTORIAL HepG2 Assay for human Hypoxia Inducible Factor 1 (HIF1A) (AID 2282951); details: HepG2 Attagene cis-factorial HIF1a reporter transcription; actives raise or lower the signal
Procedure, shortened: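 Transient MRTU transfection of human HepG2 liver cells, 24 h compound treatment, then total RNA isolation, oligo(dT) reverse transcription, PCR amplification, fluorescent labelling and capillary electrophoresis of reporter fragments. Gain or loss relative to DMSO.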

[13] = ATG_MRE_CIS: Attagene CIS-FACTORIAL HepG2 Assay for human Metal Responsive Element (MRE) (AID 2282954); details: HepG2 MRE cis-reporter transcription, Attagene multiplex; actives raise or lower the signal
Procedure, shortened: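 Fluorescent reporter fragments separated by capillary electrophoresis give mRNA induction for the MRE unit after 24 h treatment of transfected HepG2 cells. Endogenous transcription-factor activity is read; DMSO serves as negative control and baseline.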

[14] = molecular target: Bile acid receptor (Homo sapiens) (UniProt Q96RI1); assay: ATG_IR1_CIS: Attagene CIS-FACTORIAL HepG2 Assay for human Nuclear Receptor Subfamily 1 Group H Member 4 (NR1H4), IR1 submotif (AID 2282946); details: IR1 reporter transcription, actives raise or lower the signal
Procedure, shortened: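 HepG2 cells transiently transfected with multiple cis-promoter-driven reporter units to measure endogenous transcription factor activity; 24 h exposure. Reporter mRNA read by RT-PCR, FAM labelling, HpaI digestion and capillary electrophoresis. Bidirectional fit versus DMSO.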

[15] = ATG_ISRE_CIS: Attagene CIS-FACTORIAL HepG2 Assay for human Interferon Regulatory Factor 1 (IRF1) binding to an Interferon-Stimulated Response Element (ISRE) (AID 2282948); details: HepG2 ISRE cis-reporter (Attagene), mRNA transcription readout; actives raise or lower the signal
Procedure, shortened: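 HepG2 cells transiently transfected with multiplexed cis-promoter reporter units; after 24 h compound exposure, reporter mRNA quantified by RT-PCR, FAM labelling, HpaI digestion and capillary electrophoresis. Bidirectional fit versus DMSO baseline.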

[16] = ATG_GRE_CIS: Attagene CIS-FACTORIAL HepG2 Assay for human Glucocorticoid Response Elements (GRE) (AID 2282947); details: HepG2 GRE cis-reporter, Attagene multiplex mRNA; actives raise or lower the signal
Procedure, shortened: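 Endogenous transcription factor activity is read through cis-element reporter constructs transiently transfected into HepG2 cells. After 24 h treatment, labelled RT-PCR products are resolved by capillary electrophoresis; DMSO sets baseline for bidirectional curve fitting.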

[17] = molecular target: Hepatocyte nuclear factor 6 (Homo sapiens) (UniProt Q9UBC0); assay: ATG_HNF6_CIS: Attagene CIS-FACTORIAL HepG2 Assay for human Hepatocyte Nuclear Factor 6 (HNF6) (AID 2282952); details: HepG2 Attagene cis-factorial HNF6 reporter transcription; actives raise or lower the signal
Procedure, shortened: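 Transiently transfected HepG2 cells expressing cis-regulated reporter transcription units were exposed to chemical for 24 h in a 24-well format. Reporter transcript abundance was determined by fluorescence capillary electrophoresis.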

[18] = molecular target: Heat shock factor protein 1 (Homo sapiens) (UniProt Q00613); assay: ATG_HSE_CIS: Attagene CIS-FACTORIAL HepG2 Assay for human Heat Shock Transcription Factor 1 (HSE) (AID 2282953); details: HepG2 HSE cis-reporter, Attagene RNA transcription; actives raise or lower the signal
Procedure, shortened: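 Liver-derived HepG2 cells carry transiently introduced multiple reporter units governed by cis promoters. Reporter RNA measured 24 h post-dose through reverse transcription, PCR amplification, fluorescent labelling and capillary electrophoresis, normalised to DMSO.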

[19] = ATG_PBREM_CIS: Attagene CIS-FACTORIAL HepG2 Assay for human Phenobarbital-responsive Enhancer Module (PBREM) (AID 2282955); details: HepG2 PBREM cis-reporter, Attagene multiplexed transcription; actives raise or lower the signal
Procedure, shortened: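 Endogenous transcription factors in human liver HepG2 cells drive a PBREM cis-element reporter, whose transcript level after 24 h treatment is quantified by RT-PCR with capillary electrophoresis; activity fitted in both directions against DMSO.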

[20] = ATG_EGR_CIS: Attagene CIS-FACTORIAL HepG2 Assay for human Early Growth Response 1 (EGR1) (AID 2282938); details: HepG2 Attagene CIS-FACTORIAL EGR reporter mRNA; actives raise or lower the signal
Procedure, shortened: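 Transient transfection of human HepG2 with multiple cis-regulated reporter units, chemical exposure 24 h, total RNA isolated. Reverse transcription, PCR, fluorescent labelling and capillary electrophoresis quantify reporter transcripts; activity fitted bidirectionally against DMSO.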

Measured: AC50

Chain of Hepatocyte nuclear factor 6 (Homo sapiens) (Q9UBC0 whole entry, looked up): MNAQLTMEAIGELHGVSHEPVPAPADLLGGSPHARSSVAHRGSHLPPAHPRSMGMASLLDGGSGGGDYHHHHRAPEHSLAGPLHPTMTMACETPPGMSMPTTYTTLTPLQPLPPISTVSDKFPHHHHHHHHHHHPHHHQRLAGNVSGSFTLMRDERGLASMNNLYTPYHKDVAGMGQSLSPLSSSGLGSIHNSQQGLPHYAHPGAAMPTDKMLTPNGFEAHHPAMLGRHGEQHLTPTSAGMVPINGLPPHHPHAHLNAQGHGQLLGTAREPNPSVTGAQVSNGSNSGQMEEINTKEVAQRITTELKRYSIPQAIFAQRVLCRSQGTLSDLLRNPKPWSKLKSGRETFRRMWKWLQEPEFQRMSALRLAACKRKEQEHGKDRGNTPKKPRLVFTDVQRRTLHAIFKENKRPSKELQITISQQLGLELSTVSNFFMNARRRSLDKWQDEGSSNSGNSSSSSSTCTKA
Chain of Heat shock factor protein 1 (Homo sapiens) (Q00613 whole entry, looked up): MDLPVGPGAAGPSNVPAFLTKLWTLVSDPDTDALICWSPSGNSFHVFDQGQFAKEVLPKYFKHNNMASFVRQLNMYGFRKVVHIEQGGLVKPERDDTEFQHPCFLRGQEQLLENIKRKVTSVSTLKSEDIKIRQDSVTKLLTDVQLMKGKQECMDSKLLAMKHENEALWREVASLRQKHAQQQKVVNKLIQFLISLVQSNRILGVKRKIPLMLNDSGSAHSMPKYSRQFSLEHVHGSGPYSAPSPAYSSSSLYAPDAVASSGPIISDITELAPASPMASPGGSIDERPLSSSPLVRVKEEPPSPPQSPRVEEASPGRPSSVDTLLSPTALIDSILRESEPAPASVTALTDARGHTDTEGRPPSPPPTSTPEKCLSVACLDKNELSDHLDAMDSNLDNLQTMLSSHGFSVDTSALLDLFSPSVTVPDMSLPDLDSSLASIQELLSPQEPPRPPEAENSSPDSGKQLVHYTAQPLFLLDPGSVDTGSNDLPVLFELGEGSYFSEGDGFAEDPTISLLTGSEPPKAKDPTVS
Chain of Bile acid receptor (Homo sapiens) (Q96RI1 whole entry, looked up): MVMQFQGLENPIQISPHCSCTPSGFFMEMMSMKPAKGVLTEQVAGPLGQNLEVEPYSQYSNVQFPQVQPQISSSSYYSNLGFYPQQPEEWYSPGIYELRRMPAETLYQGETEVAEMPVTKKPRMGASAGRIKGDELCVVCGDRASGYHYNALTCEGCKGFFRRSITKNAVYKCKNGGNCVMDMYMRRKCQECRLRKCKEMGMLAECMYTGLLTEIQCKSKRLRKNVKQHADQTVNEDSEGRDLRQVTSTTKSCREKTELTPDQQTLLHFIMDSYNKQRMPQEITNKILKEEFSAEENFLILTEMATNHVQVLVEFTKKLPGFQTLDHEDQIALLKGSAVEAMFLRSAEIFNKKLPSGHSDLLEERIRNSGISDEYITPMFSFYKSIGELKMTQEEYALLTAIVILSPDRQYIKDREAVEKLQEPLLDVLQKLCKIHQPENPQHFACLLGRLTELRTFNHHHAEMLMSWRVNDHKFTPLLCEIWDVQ
Chain of Hypoxia-inducible factor 1-alpha (Homo sapiens) (Q16665 whole entry, looked up, the tested form may be a part): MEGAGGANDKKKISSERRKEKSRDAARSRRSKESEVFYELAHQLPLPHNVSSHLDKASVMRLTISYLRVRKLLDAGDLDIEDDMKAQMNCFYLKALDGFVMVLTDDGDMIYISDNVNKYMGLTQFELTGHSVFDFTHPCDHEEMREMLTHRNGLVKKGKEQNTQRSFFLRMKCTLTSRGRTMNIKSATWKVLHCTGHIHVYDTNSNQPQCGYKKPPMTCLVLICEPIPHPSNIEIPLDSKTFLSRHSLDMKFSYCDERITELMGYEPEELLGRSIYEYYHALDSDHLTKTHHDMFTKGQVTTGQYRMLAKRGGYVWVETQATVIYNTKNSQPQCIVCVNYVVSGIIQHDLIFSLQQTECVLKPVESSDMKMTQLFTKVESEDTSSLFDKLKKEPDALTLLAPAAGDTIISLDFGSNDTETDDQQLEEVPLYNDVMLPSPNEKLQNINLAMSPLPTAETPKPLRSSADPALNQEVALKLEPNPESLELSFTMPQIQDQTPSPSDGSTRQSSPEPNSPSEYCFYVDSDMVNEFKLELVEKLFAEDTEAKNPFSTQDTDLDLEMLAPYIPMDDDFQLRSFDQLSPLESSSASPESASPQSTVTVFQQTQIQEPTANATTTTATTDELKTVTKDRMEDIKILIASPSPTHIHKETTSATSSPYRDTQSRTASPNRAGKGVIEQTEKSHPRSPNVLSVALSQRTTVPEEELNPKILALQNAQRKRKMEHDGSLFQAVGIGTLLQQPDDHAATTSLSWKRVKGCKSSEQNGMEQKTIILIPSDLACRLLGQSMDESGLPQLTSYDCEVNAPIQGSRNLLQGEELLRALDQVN
Chain of Hepatocyte nuclear factor 3-beta (Homo sapiens) (Q9Y261 whole entry, looked up): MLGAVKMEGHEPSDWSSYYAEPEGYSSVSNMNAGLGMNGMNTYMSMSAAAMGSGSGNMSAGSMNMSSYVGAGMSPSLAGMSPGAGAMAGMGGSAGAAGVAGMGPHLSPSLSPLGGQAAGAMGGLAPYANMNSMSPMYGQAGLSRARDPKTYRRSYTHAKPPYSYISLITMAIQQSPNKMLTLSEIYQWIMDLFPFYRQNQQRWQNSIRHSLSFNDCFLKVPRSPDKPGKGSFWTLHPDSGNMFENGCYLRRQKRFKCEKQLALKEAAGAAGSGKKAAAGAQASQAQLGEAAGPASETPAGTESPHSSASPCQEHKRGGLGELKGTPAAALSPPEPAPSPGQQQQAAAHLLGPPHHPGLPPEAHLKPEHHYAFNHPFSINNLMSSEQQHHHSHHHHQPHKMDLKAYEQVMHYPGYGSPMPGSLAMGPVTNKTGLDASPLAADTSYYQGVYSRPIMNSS

CCC(=O)OCCOc1ccccc1
not listed: [14] | [15] | [16] | [17] | [18] | [19] | [20]
inactive: all other assays above

CCC1(C)NC(=O)NC1=O (stereo not given)
not listed: [4] | [16] | [17] | [18] | [19] | [20]
inactive: all other assays above

CC(C)(C)C1=CC(=O)C(C(C)(C)C)=CC1=O
inactive: [1] | [2] | [3] | [14] | [10] | [11] | [19]
active: [5] 36.6 µM | [7] 50 µM | [8] 68.3 µM | [9] 81.7 µM | [16] 50 µM | [15] 71.2 µM | [12] 33.3 µM | [17] 78.1 µM | [18] 97.3 µM | [13] 50 µM

O=C1c2ccccc2C(=O)c2c(O)ccc(O)c21
active: [1] 3.7 µM
not listed: [4] | [8] | [11] | [20]
inactive: all other assays above

OCCc1ccccc1
not listed: [3] | [4] | [7] | [16] | [19] | [20]
inactive: all other assays above

CC(C)(C)OC(=O)c1ccc(O)cc1
active: [18] 159 µM
not listed: [4] | [11] | [13] | [20]
inactive: all other assays above

CCCOCCO
not listed: [4] | [7] | [20]
inactive: all other assays above

CCNCCO
not listed: [4] | [5] | [15] | [19] | [20]
inactive: all other assays above

C=C1CC[C@H](O)C/C1=C/C=C1\CCC[C@]2(C)[C@@H]([C@H](C)/C=C/[C@H](C)C(C)C)CC[C@@H]12
not listed: [4] | [7] | [12] | [15] | [20]
inactive: all other assays above

CCCCN(CCCC)C(=O)N(CCCC)CCCC
active: [9] 51.7 µM | [14] 24.5 µM | [16] 48.3 µM | [12] 54.8 µM | [17] 53.7 µM | [13] 8.86 µM | [19] 58.9 µM
not listed: [4] | [11] | [18] | [20]
inactive: all other assays above

CCCC(=O)OCCc1ccccc1
not listed: [4] | [6] | [14] | [18] | [20]
inactive: all other assays above

C=C(C)C(=O)OCCOC1CC2CC1C1C=CCC21 (stereo not given)
not listed: [4] | [16] | [20]
inactive: all other assays above

CCCCCCCCCCCC(=O)OC[C@@H](O)[C@H]1OC[C@H](O)[C@H]1O
not listed: [1] | [4] | [15] | [18]
inactive: all other assays above

CC(C)=CCCC(C)CC(=O)O (stereo not given)
not listed: [1] | [4] | [5] | [7] | [13] | [14]
inactive: all other assays above

CC1(C)COCN1
not listed: [1] | [4] | [7]
inactive: all other assays above

C=C(C)C1CC=C(C)C(=O)C1 (stereo not given)
not listed: [1] | [3] | [4] | [5] | [13] | [14] | [19]
inactive: all other assays above

CC(C)Nc1nc(N)nc(Cl)n1
not listed: [1] | [4] | [8] | [13] | [14]
inactive: all other assays above
